Data: PubChem BioAssay AID687043 (Milwaukee Institute for Drug Discovery, 2013)
Out of some 16,000 compounds screened, about 250 (1.6%) were called active. Shown is part of a subset that was picked to be rich in actives. Values without a mark were called inactive.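 Rule for the calls: active = inhibition above the average over every tested compound plus 3 SD (cut at about 40% in these data); inactive = the rest.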

test system: Hepatitis C virus NS3 helicase; assay: compounds blocking NS3h DNA binding – biochemical, fluorescence polarization, ChemBridge library, primary screen (AID 687043); conditions: NS3h Cy5-dT15 DNA binding, at 100 µM, stronger effect = higher value

SMILES	inhibition
CCCCNC(=O)C(=O)NCCCOC(C)C	4.2%
O=C(O)CC1S/C(=N\N=C2/C(=O)Nc3ccccc32)N(c2ccc(O)cc2)C1=O (centres undefined)	1.8%
COc1ccccc1N1CCN(S(=O)(=O)c2ccc(SC)cc2)CC1	-1.6%
Cc1cc(NC(=O)c2ccc(-c3cccc([N+](=O)[O-])c3)o2)ccc1NC(=O)c1ccco1	14.7%
COc1cc(/C=C2/SC(=S)NC2=O)ccc1OCCOCCOc1ccc(C)cc1	18.6%
COc1ccc2c(Cl)c(C(=O)NCc3ccc4c(c3)OCO4)sc2c1	17%
O=C(NCc1ccco1)/C(=C/c1cccc(Oc2ccccc2)c1)NC(=O)c1ccccc1	9.7%
Cc1ccccc1NC(=O)C(=O)NCc1ccco1	10.2%
CCOc1ccc(/C=C2/Sc3ccccc3C2=O)cc1OCC	6.1%
O=C(Nc1nccs1)c1ccc(NC(=O)C2CCCCC2)cc1	12.5%
CC(=O)Nc1c(C)cc(C2(c3cc(C)c(NC(C)=O)c(C)c3)CCCCC2)cc1C	2.3%
CC(C)Nc1nc(-c2ccc(Cl)cc2)nc2ccccc12	19.8%
Cc1ccc(/C=C/C(=O)Nc2cccc([N+](=O)[O-])c2)o1	6.1%
Clc1ccc(Cn2c(CNc3ccc(Cl)cc3)nc3ccccc32)cc1	9.9%
Cc1ccc(C(=O)N/C(=C/c2cccc3ccccc23)C(=O)N2CCCC2)cc1	-0.3%
O=C(CCc1ccccc1)N1N=C(c2cccc([N+](=O)[O-])c2)CC1(O)C(F)(F)F (centres undefined)	8.7%
O=C1C2ON(c3ccccc3)C(c3ccc(Br)cc3)C2C(=O)N1c1ccccc1C(F)(F)F (centres undefined)	13.4%
Cc1ccc(N2C(=O)CC(NCCc3ccccc3F)C2=O)cc1 (centres undefined)	8.2%
COC(=O)C(NC(=O)c1ccccc1)C12CC3CC(CC(C3)C1)C2 (centres undefined)	7.5%
O=C(NC(Cc1ccc(O)cc1)C(=O)O)/C(=C/c1ccccc1)NC(=O)c1ccccc1 (centres undefined)	-11.5%
O=C(COc1ccccc1)Nc1ccc(NC(=O)COc2ccccc2)cc1	2.2%
COc1cc(/C=C2/C(=O)N(c3ccccc3)N=C2C)ccc1OC(=O)c1cccs1	11.4%

SMILES	inhibition
O=C(/C=C/c1cccc([N+](=O)[O-])c1)Nc1ccc(O)c(-c2nc3ccccc3o2)c1	12.7%
N#CC(C#N)=C1CCCc2ccccc2N1	-4.1%
O=C(NCCCc1ccccc1)C1(c2ccccc2)CCCC1	27%
O=C1NC(=Nc2ccc(F)cc2)S/C1=C\c1cccs1	12.6%
CC(C)C(=O)Nc1ccc2c3c(cccc13)CC2	0.3%
COc1ccc(/C=c2\sc3n(c2=O)C(c2ccc(OC)cc2)C(C(=O)OC(C)C)=C(C)N=3)cc1 (centres undefined)	-0.7%
COc1ccc(/C=C2\C(=O)NC(=S)N(c3ccc(Br)cc3)C2=O)cc1	5.9%
Cc1ccc(S(=O)(=O)c2ccc(Sc3ccc(Cl)cc3)cc2)cc1	15.4%
Cc1nc(SCC#N)c(C#N)c(C)c1C	9%
Cc1c(C=O)c(=O)oc2c3c4c(cc12)CCCN4CCC3	1.3%
CCOC(=O)c1ccc(NC(=O)c2ccccc2OC)cc1	17.7%
CCC1=NN2C(=N)/C(=C/c3cc(Br)c(OCc4ccc(F)cc4)c(OC)c3)C(=O)N=C2S1	10.4%
Cc1ccnc(SC2CC(=O)N(c3ccccc3)C2=O)n1 (centres undefined)	1.2%
O=C(/C=C/c1cc2c(cc1Br)OCO2)c1cccc([N+](=O)[O-])c1	2.3%
O=C(NC(=S)Nc1ccc2oc(-c3ccc(Br)cc3)nc2c1)c1ccco1	17%
CCCOC(=O)Cc1c(O)c2ccccc2[nH]c1=O	-1.3%
Cc1cc(/C=C2\C(=O)NC(=O)N(c3ccc4c(c3)OCO4)C2=O)c(C)n1-c1ccc(F)cc1	14.5%
O=C1C2C3C=CC(C3)C2C(=O)N1/N=C\c1ccc(-c2ccccc2[N+](=O)[O-])o1 (centres undefined)	10.6%
COc1ccc(C(=O)CSc2nc(C)cc(C)n2)cc1[N+](=O)[O-]	18%
O=C(c1ccncc1)N1N=C(c2ccc(Cl)cc2)CC1(O)C(F)(F)F (centres undefined)	13.4%
COc1cccc(C=C2C(=O)NC(=O)NC2=O)c1O	15.5%
CCOc1ccccc1NC(=O)CN(c1ccc(OC)cc1)S(=O)(=O)c1ccc(C)cc1	13.8%

SMILES	inhibition
O=c1oc2ccc3ccccc3c2cc1-c1ccc(I)cc1	4.2%
Cc1cccc(NC(=O)CSc2ncn[nH]2)c1	1.3%
Cc1ccc(/C=C/C(=O)Nc2ccc(Br)cc2)o1	42.5% (active)
CC(=O)n1nc(C)c2c(-c3ccccc3)c3cc(Br)ccc3nc21	0.3%
COc1ccccc1CNC(=O)C1CC(=O)N(c2ccc(F)cc2)C1 (centres undefined)	1.7%
Cc1ccc(/C=N\NC(=O)c2cccnc2)o1	1.6%
COc1ccc(-c2noc(-c3ccc(Br)cc3)n2)cc1	3.3%
Cc1cccc(NC(=O)/C=C/c2ccc(F)cc2)c1	2.2%
CSc1nsc(SC)c1NC(=O)OCC1([N+](=O)[O-])COC(C)(C)OC1	3.2%
O=C(/C=C/c1cc(Br)cs1)Nc1cccc(C(F)(F)F)c1	14.4%
CCN1C(=O)C(=Cc2ccc(O)cc2)C(=O)NC1=S	65.4% (active)
COc1ccc2oc(=O)c(-c3ccc(I)cc3)cc2c1	1.3%
CCN(CC)c1ccc(/C=C2\C(=O)NC(=O)N(C)C2=O)cc1	27.7%
O=C1NC(=Nc2ccc(F)cc2)S/C1=C/c1ccc(Br)cc1	4.6%
CC(=O)Nc1ccc(NC(=S)NC(=O)/C=C/c2ccccc2)cc1	-21.9%
COc1ccc(C2(CNC(=O)c3ccc(F)cc3)CCCC2)cc1OC	8.8%
COc1ccc(CNS(=O)(=O)c2ccc(Cl)cc2)cc1	-5%
O=C(NC(=S)Nc1ccc(-c2nc3cc(Cl)ccc3o2)cc1)c1ccco1	124% (active)
O=C(NCc1ccccc1)C1CC(=O)N(c2ccc(Cl)cc2)C1 (centres undefined)	2.8%
COc1ccc(C2=N/C(=C/c3ccccc3OC)C(=O)N2c2ccccc2)cc1	8.2%
